The source of these data is PubChem BioAssay AID1259343 (VanderVen Lab, College of Veterinary Medicine, Cornell …, 2017).

Each structure is given as a SMILES string. Hit rate of the full screen: of about 6,200 compounds, about 2,900 (47%) were called active. The set was probably picked from earlier hits. The list shows a part of the results. A number with no mark means an inactive call. Cut-off read from the data, not from the text of the source: active = inhibition above about 50%; inactive = the rest.

This assay can be described thus: Mycobacterium tuberculosis growth inhibition, primary screen (AID 1259343). Conditions: inhibition: at 10 µM, hits give high values; outcome: 10 uM.
With `CCOc1ccccc1CNC(=O)c1ccc(-c2cc(-c3ccc(Cl)cc3Cl)[nH]n2)cc1`, the inhibition was 31.1%.
The value for `Cc1ccc(-c2cc(C(F)(F)C(F)F)[nH]n2)cc1` was 86.5% (active); that for `O=C(CNc1ccc(Cl)cc1F)N1CCN(c2ccccc2)CC1` was 16.7%; that for `N#CC(c1ccccc1)c1cnn(-c2ccccc2)c(=O)c1Cl` (centres undefined) was 101% (active).
The value for `CCC(C)c1ccc(NC(=O)CNc2ccc(F)c(C(=O)OC)c2)cc1` (centres undefined) was -5.36%.
As for `CC(Nc1ccc(C#N)cn1)c1ccccc1Br` (centres undefined), the figure is 53% (active); as for `N#Cc1ccccc1Sc1ccc(C(N)=O)cc1`, -41.2%; as for `Cn1c(=O)cc2c3c(cccc31)C(=O)c1ccccc1-2`, 11.1%.
As to `CC1(C)C2CCC1(C)C(NS(=O)(=O)Cc1ccccc1)C2` (centres undefined), the inhibition was 7.59%.
The value for `Cc1cc(C)n(C(C)CNS(=O)(=O)c2ccc(Cl)cc2)n1` (centres undefined) was “inactive”; that for `CCOC(=O)c1nn(-c2ccc(C)cc2)c(=O)cc1N1CCN(c2ccccc2OC)CC1` was 38.5%.
As for `CCOC(=O)C(C)Sc1ncnc2c1nnn2Cc1ccc(Cl)cc1` (centres undefined), the inhibition was 50.4% (active).
As for `Cc1ccc(-c2c(C)nn3c(NCC(C)C)cc(C)nc23)cc1`, the figure is 47.5%.
The value for `O=C(CC1Cc2ccccc2C1)N1CCC2(CCc3ccccc32)C1` (centres undefined) was 31.8%.
As for `Oc1c(Cl)cc(Cl)cc1C1=NNC(c2ccccc2F)C1` (centres undefined), the figure is 38.9%; as for `Cc1ccc(C2(CCN)CCOC(C(C)C)C2)cc1` (centres undefined), 80.7% (active); as for `CC(C(=O)Nc1ccccc1Cl)N1CCCC1c1ccsc1` (centres undefined), 3.58%.
Consider `O=C(Nc1ccc(Oc2ccccc2Cl)cc1)N1CCOC2CCCCC21` (centres undefined), for which the inhibition was 26.2%.
The value for `O=C(CCc1ccccc1)C1CCCN(Cc2nc(-c3ccc(Cl)cc3)no2)C1` (centres undefined) was 73.2% (active); that for `O=C(Nc1nnc(C2=COCCO2)o1)c1cc(Cl)cc(Cl)c1` was 93.4% (active); that for `N#Cc1cc(F)c(NCc2ccc(F)cc2)c(F)c1` was 69.3% (active).
As for `Clc1ccc(OCCOCCOc2ccc(Cl)cc2)cc1`, the figure is 21.3%.
As for `Fc1cccc(Cl)c1C1Nc2cccc3cccc(c23)N1`, the figure is -12.9%.
Regarding `O=C(c1ccc(-c2ccccc2)cc1)C1CCCN(C(=O)c2ccc3nccnc3c2)C1` (centres undefined), the inhibition is 18.2%.
Consider `CC(C)CCn1c(SCC(=O)NC(C)(C)C)nc2cc(Cl)ccc2c1=O`, for which the inhibition is 88.4% (active).
The value for `COc1ccc(NC(C)c2nc(C)no2)cc1Cl` (centres undefined) was 57.6% (active); that for `Cc1cc(NC(=O)COC(=O)c2ccoc2)ccc1Br` was 68.6% (active).
For `Cc1nnsc1C(=O)Nc1ccc(C(=O)OC2CCCC2)cc1`, the inhibition was -6.8%.
The value for `CCCOc1ccc(Cc2nn[nH]n2)cc1` was 34.6%; that for `COc1ccc(Br)c(Cn2c(C)c(C(=O)NCc3ccccc3C(F)(F)F)sc2=O)c1` was 58.8% (active); that for `O=C(Cc1cc(-c2cc3ccccc3o2)on1)NCc1ccc(F)cc1` was 22.7%.
With `Cc1[nH]c2ccccc2c1C(c1cccnc1)c1c(C)[nH]c2ccccc12`, the inhibition is 45.9%.
Take `COc1ccc2cc(C(=O)C3CCCN(Cc4cccc(C)n4)C3)ccc2c1` (centres undefined): the inhibition is 42.4%.
Regarding `O=C1c2ccccc2-c2nc3nonc3nc21`, the inhibition was 103% (active).
Consider `CCOc1ccc(C(=O)Nc2cc(C)nn2-c2nc(C)cc(=O)[nH]2)cc1`, for which the inhibition was 102% (active).
As for `CC(C)NC(=O)CSc1nnc(Nc2ccccc2Cl)s1`, the figure is 78.8% (active); as for `COc1ccc(-c2coc3cc(O)cc(O)c3c2=O)cc1`, 88.5% (active); as for `CCOc1cccc(OCCCOc2ccccc2C(C)=O)c1`, 92.5% (active).
As for `O=C(C=Cc1ccc(OC(F)F)cc1)c1ccc(O)cc1`, the inhibition is 81.8% (active).
As for `COc1cccc(OCCCOc2ccc([N+](=O)[O-])cc2)c1`, the figure is 27.9%; as for `COc1ccc(C(=O)C=Cc2ccc(Br)cc2F)c(OC)c1`, -5.68%; as for `C(=C\c1cccc(N2CCNCC2)c1)/c1ccccc1`, 90.8% (active).
For `O=C(Nc1nnc(C(F)(F)F)s1)C1(c2cccc(Cl)c2)CC1`, the inhibition was 86.3% (active).
As for `Cc1ccc(Cn2ncc3c(N4CCC(C)CC4)ncnc32)cc1`, the figure is 25.7%; as for `c1ccc(Oc2ccc3c(C4CC4)noc3n2)cc1`, 72.8% (active).
The value for `COc1ccc2c(c1)CCC1C2CC[C@@]2(C)C1CC[C@@H]2O` (some centres undefined) was 46%; that for `CCc1c(C)nc(-n2nc(C)cc2NC(=O)C(CC)c2ccccc2)[nH]c1=O` (centres undefined) was 12.6%; that for `CC(C)c1ccc(NC(=O)c2ccc(-c3ccnn3C)c3ccoc23)cc1` was 77.8% (active).
As for `CCCc1nc(N2CC[C@@H](c3ccc4ccccc4c3)[C@H](O)C2)no1`, the figure is 23%; as for `Cc1cc(CN2CCN(c3c(Br)cnc4nc(-c5ccc(N6CCN(C)CC6)cc5)[nH]c34)CC2)no1`, 23.4%; as for `Cc1cc(=O)[nH]c(-n2nc(C)cc2NC(=O)c2cc(C(F)(F)F)cc(C(F)(F)F)c2)n1`, 98.3% (active).
For `COc1ccc(C)cc1C(=O)Nc1ccc(N2CCCCC2)nc1`, the inhibition is 2.05%.
The value for `CSc1nsc(SCC2=NNC(=O)c3ccccc3O2)n1` was 101% (active).
Take `CCOP(=O)(Oc1ccccc1)c1c([N+](=O)[O-])cc(C(F)(F)F)cc1[N+](=O)[O-]` (centres undefined): the inhibition was 94.9% (active).
Turning to `Cc1nc(-n2nc(-c3cccs3)cc2NC(=O)c2ccccc2Cl)[nH]c(=O)c1C`, the inhibition was 61% (active).
As for `COc1ccc(NC(=O)N2CCCC(C(=O)c3cccc(OC(C)C)c3)C2)cc1OC` (centres undefined), the figure is 19%; as for `O=C(Nc1nc2c(Br)cccc2s1)Nc1c(F)cccc1F`, 28.4%.
As for `O=C(c1cc(COc2cncc(Cl)c2)on1)N(CCO)Cc1cccs1`, the figure is 89.6% (active); as for `O=c1oc(-c2ccc([N+](=O)[O-])cc2Cl)nc2cc(Cl)ccc12`, 28.8%.
The value for `CCCCN(C)c1ccc(C(=O)N2CCc3sccc3C2)cc1` was 9.79%.
On to `CC(Sc1ncnc2c1nnn2-c1ccc(F)cc1)c1ccccc1` (centres undefined), for which the inhibition is 82.1% (active).
As for `Cc1cc(C)cc(CN2CCC(CCc3ccc(C(F)(F)F)cc3)CC2)c1`, the figure is -22.4%; as for `CC(NC(=O)C/C=C/c1cccc(F)c1)C(O)Cc1ccccc1` (centres undefined), 15.7%.
The value for `CCOC(=O)C1(Cc2cccc(OC)c2)CCN(CC#Cc2ccccc2)CC1` was 28.5%.
As for `COc1cc(C=NN=c2sc3ccccc3n2C)cc(OC)c1O`, the figure is 68.8% (active); as for `Cc1cccc(-c2ccc(NC(=O)C3CCN(C(=O)c4nonc4C)CC3)cc2)c1`, 92.3% (active); as for `COc1ccc2c(Cl)c(C(=O)O)sc2c1Cl`, 19.7%.
In the case of `COC(=O)c1c(N)sc2c1CCC(C(C)(C)C)C2` (centres undefined), the inhibition is -34.2%.
The value for `CCc1cc(=O)[nH]c(-n2nc(C)cc2NC(=O)c2cccc(C)c2)n1` was 101% (active); that for `N#Cc1nc(NC(=O)c2ccc(N3CCCC3)c(F)c2)[nH]c1C#N` was 70.6% (active); that for `CCCOCCn1cc(C2CC=CCC2)nn1` (centres undefined) was 75.7% (active).
As for `FC(F)(F)c1cccc(N2CCC(N=Cc3ccccn3)=N2)c1`, the figure is 93.2% (active); as for `C=CCn1nnc(NC(=O)c2ccc(OCC(C)C)cc2)n1`, 30.5%.
The value for `Cc1cccc(-c2ccc(NC(=O)C3CCN(Cc4nccs4)CC3)cc2)c1` was 37.9%; that for `O=[N+]([O-])c1cc(S(=O)(=O)Nc2cc(Cl)ccc2F)ccc1F` was 47.3%; that for `O=C(NS(=O)(=O)c1ccc(Cl)cc1F)c1cccc2cn[nH]c12` was 22.9%.
`CC(C)c1nnc2sc(C3CCc4ccccc4C3)nn12` (centres undefined): the inhibition was 43.3%.
The value for `CCOC(=O)C1=C(O)/C(=C\c2cccc(C)n2)SC1=Nc1cccc(F)c1` was -12.2%; that for `Cc1cc(OCC2CN(C(=O)COc3ccccc3C)CCO2)ccc1Cl` (centres undefined) was 50.9% (active).
For `CCOc1ccc(NC(=O)c2cncc(Br)c2)cc1F`, the inhibition was 44.8%.
As to `S=C(Nc1ccc2c(c1)OCO2)Nc1ccccc1Cl`, the inhibition is 19.5%.
Consider `COc1cccc(OCCCOc2ccc(/C=C3\C(=N)N4N=CSC4=NC3=O)cc2)c1`, for which the inhibition is 88.5% (active).
As for `CC(=O)N1N=C(c2ccco2)OC1C(=O)N[C@@H]1C[C@@H]2C[C@H](C1C)C2(C)C` (some centres undefined), the figure is 8.4%; as for `Clc1c(CSc2nc3ccccc3s2)nc2ncccn12`, 77.3% (active); as for `S=c1[nH]nc(SCc2c(Cl)cccc2Cl)s1`, 23.4%.
As for `Nc1ccc(Oc2ccc(Br)cc2)cc1`, the figure is 39.8%; as for `COc1cc(OC)c(C2=CCN(C(=O)CC3CCCC3)CC2)c(OC)c1`, 5.97%.
On to `CN(C)c1cccc(-c2nc3cc(N)ccc3o2)c1`, for which the inhibition was 30.8%.
For the compound `ClC1(Cl)CC1Cn1c(Cc2ccccc2)nc2ccccc21` (centres undefined), the inhibition is 25.7%.
For `COc1ccc(NC(C)c2nc(-c3ccco3)no2)cc1` (centres undefined), the inhibition was 94.9% (active).
The value for `S=C(Nc1ccccc1)Nc1nncs1` was 15.5%; that for `C=CCN(CC=C)C(=O)CSc1nc(N)cc(=O)[nH]1` was -27.6%.
The value for `O=C(Nc1nccs1)c1ccc(COc2ccc(F)cc2)o1` was 29.5%; that for `FC(F)(F)c1nc2n(n1)C(c1ccc(Cl)cc1)C1=C(N2)c2ccccc2OC1` (centres undefined) was “inactive”; that for `COc1cccc(CN2CCC(C(=O)Nc3ccc(Oc4ccccc4F)cc3)CC2)c1` was 62.3% (active).
The value for `COc1ccc(C(=O)N(C)c2nnc(C34CC5CC(CC(C5)C3)C4)s2)c(OC)c1` was 29.9%; that for `O=S(=O)(NC(C1CC1)C1CC1)c1cccc(Br)c1` was 14.3%.
With `CCOc1ccc(-c2nnc(SCC#N)o2)cc1`, the inhibition is -18%.
As for `Cc1cc(C(=O)O)n2nc(-c3ccc(Cl)cc3)cc2n1`, the figure is 76.7% (active).
For `COc1ccc(CC2CN(Cc3ccc(OC)c(F)c3)CCO2)cc1` (centres undefined), the inhibition was 30.9%.
As for `Cc1cc(Br)ccc1NC(=O)c1ccc([N+](=O)[O-])o1`, the figure is 38.1%.
As for `Fc1ccccc1OCc1n[nH]c(=S)o1`, the figure is 47.7%; as for `Cc1nc(-n2nc(-c3cccs3)cc2NC(=O)CCC2CCCC2)[nH]c(=O)c1C`, 101% (active); as for `COc1ccc(NCC(=O)NCC(F)(F)F)cc1Cl`, 95.5% (active).
As for `CCCSc1n[nH]c(=S)s1`, the figure is -46%; as for `O=C(O)c1cnc(-c2ccc(C(F)(F)F)cc2)s1`, 60.4% (active).
As to `Cn1ncc2c(N3CCN(CC(=O)Nc4ccc(Cl)cc4F)CC3)ncnc21`, the inhibition is 88.8% (active).
The value for `CN(Cc1ccc(F)cc1F)C(=O)NCc1ccccc1` was 93% (active); that for `O=C(Nc1nc(C2CC2)cs1)c1cc2ccccc2cc1O` was 11.4%.
